High-throughput results as filed in PubChem.
A selection follows.
aSyn 5UTR act – Activators via SNCA 5'UTR binding, MLPCN | alpha-synuclein 5'UTR reporter, activators screen | activity score, % (tested at 7.5 µM), hits read low | hit rate 7.1% among 300,000 | AID 1814, 2009; in the data active = activity score below about -60%
* = called active by the depositor.

SMILES	aSyn 5UTR act
Oc1ccccc1C1=Nc2nc3ccccc3n2C(c2ccccc2)C1 (configuration not stated)	-213.5*
CCOC(=O)c1c(C)[nH]c(C(=O)OCc2ccccc2F)c1C	-110.3*
COc1ccc(C(=O)COC(=O)c2cccnc2Cl)c(OC)c1	-144.2*
CC(=O)Nc1cccc(Oc2ccc(-c3noc(C)n3)cc2)c1	-193.6*
C/C(=N\N1C(=O)c2ccccc2NC1c1ccco1)c1ccccc1O (configuration not stated)	59.2
CC(=O)N(C)c1ccc(NC(=O)Nc2ccc(Cl)cc2)cc1	-134.9*
COc1ccc(C(=O)NC(=S)Nc2nc(C)cc(C)n2)cc1Br	-77.4*
O=C(CS(=O)(=O)c1ccccc1)N1CCc2ccccc21	-106.8*
O=S(=O)(Nc1ccc(-c2nc3cccnc3s2)cc1)c1cccs1	-89.3*
C=CCn1c(O)c(C=Nc2ccccc2)sc1=S	-106.8*
COc1cc(SC)ccc1C(=O)NCCOc1ccc(F)cc1	-150.1*
O=C(Nc1nc2c(s1)CN(Cc1ccccc1)CC2)C1CCC1	-107.7*
Cc1ccc2nc(NC(=S)NC(=O)c3ccco3)sc2c1	-148.0*
O=C(Nc1ccc2c(c1)CCC2)C1CCCN(c2ncccn2)C1 (configuration not stated)	-156.8*
NNC(=O)c1ccc2nc(-c3ccc(Br)cc3)cn2c1	-154.0*
Nc1cc(Cl)nc(N/N=C/c2ccccc2[N+](=O)[O-])n1	-188.0*
CN=C1S/C(=C\c2ccc(O)c(OC)c2)C(=O)N1C	-110.2*
CCC(=O)Nc1ccc2oc(-c3cccnc3)nc2c1	-100.8*
c1ccc(OCc2nc(-c3ccccc3)no2)cc1	-202.0*
O=c1c2cc(-c3ccccc3)sc2nc2n1N=C(c1ccccc1)CS2	-142.1*
COC(=O)c1sc(NC(=S)NC(=O)c2ccccc2)nc1C	-198.2*
Cc1ccc(COc2ccccc2C(=S)N2CCCC2)cc1	-76.3*
Cc1cnc(C(=O)Nc2nnc(C3CC3)s2)cn1	-97.2*
COc1ccc(/C(C)=N/NC(=O)c2ccccc2N)cc1	-92.0*
COc1ccc(NC(=O)Nc2nnc(C(C)C)s2)cc1	-134.9*
SMILES	aSyn 5UTR act
CN(C)S(=O)(=O)Oc1cccc(C(=O)Nc2ccc(Cl)c(Cl)c2)c1	-184.7*
COc1ccc(NC(=O)c2onc(C)c2Cl)cc1	-123.6*
CCOC(=O)C1(Cc2cccc(OC)c2)CCCN(C(=O)CSC)C1 (configuration not stated)	-96.7*
O=C(c1cc2cc3ccc(Cl)cc3nc2o1)N1CCCCCC1	-94.8*
COc1cc2c(cc1NCc1ccccn1)oc1ccccc12	-153.5*
O=C1c2ccccc2C(=O)C1c1nccc2ccccc12	98.9
Cc1nn(-c2ccccc2)c(C)c1/C=N/NC(=O)c1cc(-c2ccccc2)n[nH]1	82.1
Cc1cc(C)c2c(N)c(C(=O)N/N=C/c3cccs3)sc2n1	-140.3*
CCOc1ccc2nc(NC(=O)Cn3[nH]c(=O)c4ccccc4c3=O)sc2c1	-104.6*
COc1ccc(CCNC(=O)c2ccc(Cl)cc2Cl)cc1OC	-99.3*
CC(C)c1ccc(NC(=O)C2=NNC(=O)CC2)cc1	-143.2*
C/C(=N\NC(=O)c1cccs1)C(C)(C)C	-93.8*
CCCCCCCCCn1ccc(=N)cc1	81.9
CN1CCc2c(sc(NC(=O)c3ccc4ccccc4c3)c2C(N)=O)C1	-108.2*
CN(CC(=O)Nc1ccc(Cl)c(S(=O)(=O)N(C)C)c1)Cc1ccccc1	-109.3*
N#C/C(=N\Nc1ccc(F)cc1)C(=N)N1CCCCC1	-111.0*
O=C(CC1CCCCC1)NCc1ccccc1Cl	-107.2*
O=C(Cc1ccc(-c2ccccc2)cc1)NCc1ccccc1	104.5
Cc1ccc(NCCC(=O)c2cccc([N+](=O)[O-])c2)c(C)c1	-201.4*
COc1cc(/C=N/NC(=O)CN2CCOCC2)ccc1OCc1ccccc1	-96.6*
CN(C)/C=C/C(=O)/C=C/c1ccc(Cl)cc1Cl	-150.4*
Cc1ccc(NC(=O)Cn2nnc(-c3ccccc3NC(=O)c3cccs3)n2)cc1	67.2
COc1ccc(C(CNC(=O)c2sccc2C)N2CCOCC2)cc1 (configuration not stated)	-69.9*
CCN(CC)c1ccc(/C=N/NC(=O)OC(C)(C)C)cc1	-153.3*
N#Cc1nc(-c2ccc(Cl)cc2)oc1NCc1ccco1	-108.2*
SMILES	aSyn 5UTR act
CCN(CC)c1ccc(/C=N/NC(=O)c2ccc(Br)o2)cc1	-160.3*
C=CCSc1nc2ccccc2n1C(=O)/C=C/c1cc(OC)c(OC)c(OC)c1	-172.3*
Cc1ccc(C(=O)n2nc(-c3ccccc3)nc2NCc2ccco2)cc1	-67.7*
O=S(=O)(Nc1ccc(-c2nc3cccnc3s2)cc1)c1ccc(Cl)s1	-121.5*
N=C1S/C(=C\c2cn[nH]c2-c2ccc(F)cc2)C(=O)N1c1ccccc1F	-108.2*
NC(=O)C1=NOC(CNc2ncc(C(F)(F)F)cc2Cl)C1 (configuration not stated)	-72.3*
COc1ccc2c(c1)NC(=O)CC(c1ccccc1)=N2	-71.6*
COC(=O)c1[nH]c2ccc(Br)cc2c1NC(=O)CN1CCN(C2CCCCC2)CC1	75.1
CC(=O)Nc1ccc(N=Nc2ccccc2)cc1	-179.1*
O=C(O)c1cccc(NC2=Nc3cccc4cccc2c34)c1	-114.0*
CCOC(=O)CC1COCCN1C(=O)c1ccc2oc(Cc3ccccc3)nc2c1 (configuration not stated)	-131.6*
O=C1N=C(N2CCCCC2)S/C1=C\c1ccccc1F	-143.0*
CCc1nnc(NC(=O)c2ccc3ncsc3c2)s1	-102.0*
c1csc(C2=NNC(=NC3CCCCC3)SC2)c1	-165.0*
Cc1nn(Cc2c(Cl)cccc2Cl)c(C)c1NC(=O)c1cn(-c2ccccc2)nc1-c1ccccc1	122.3
CC(C)Cc1nnc(NC(=O)Nc2ccccc2)s1	-115.3*
Cc1cc(C)c(C#N)c(SCc2nnc(-c3ccccc3)o2)n1	102.4
Cc1c(C(=O)N/N=C/c2ccc(Cl)cc2)[nH]c2ccc(Cl)cc12	-122.3*
O=C(NCCc1ccccc1)c1ccc(Cl)c(S(=O)(=O)N2CCCC2)c1	-67.1*
Cc1ccc(N=Cc2ccc(N(C)C)cc2)cc1C	-123.2*
CCCCCCCCCCCCCCCCn1cc[n+](C)c1	140.7
CCCCC(=O)NC(c1ccc(N(C)C)cc1)c1ccc2cccnc2c1O (configuration not stated)	62.4
COc1ccc(N=Cc2oc3ccc4ccccc4c3c2O)cc1	-223.2*
COc1cc2c(cc1OC)CN(c1ccc3ccccc3n1)CC2	-189.2*
COc1ccc(NC(=O)Nc2ccc(OC)cc2)cc1	-99.4*
SMILES	aSyn 5UTR act
C/C(=N\N=C(/C)c1cccc(N)c1)c1cccc(N)c1	-111.4*
CCCCc1ccc(NC(=O)C2CCCO2)cc1 (configuration not stated)	-97.0*
CC(=O)N1CCOc2ccc(S(=O)(=O)N3CCCCC3)cc21	-250.3*
CCOC(=O)c1cc(C(=O)Nc2ccccc2F)nn1C	-159.2*
O=C(NCCCN1CCOCC1)c1sc2cc(F)ccc2c1Cl	-61.9*
COc1ccc(C2C(C(=O)c3cccs3)=C(O)C(=O)N2c2nncs2)cc1 (configuration not stated)	-108.0*
CC(C)(C)N=C1NN=C(c2ccc(Cl)cc2)CS1	-108.5*
Cc1n[nH]c(C)c1CCOc1ccc(C(C)C)cc1	-83.8*
Cc1ccc(-c2onc3ccc(C4OCCO4)cc23)cc1	-100.5*
O=C(CC1OC(=O)c2ccccc21)c1ccco1 (configuration not stated)	-74.7*
Cc1cc(NCCCn2ccnc2)n2nc(C)c(-c3ccc(Cl)cc3)c2n1	53.8
